Among the data in PubChem BioAssay are composite z-score and composite Z-score values, retold here.

Molecules are shown by their SMILES. The source made the active and inactive calls.

In one test the target is Albumin (Bos taurus) (UniProt P02769). In words: compounds binding labelled BSA control protein – biochemical, small-molecule microarray, Alexa647 label, 635/667 nm fluorescence, artefact control for SMM control protein annotation, profiling panel (AID 1118).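 Further: score merges 667 nm emission intensity and signal-to-noise per printed compound spot.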 The following applies: BSA-A647 binding, fluorescence 635 nm, higher = more signal.
The nature of test [1]: probe aXIP binding to arrayed compounds – biochemical, NeuroSMM set, 635/667 nm fluorescence, primary screen (AID 1119).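 Further: probe is the protein aXip251-270 applied at 1 µg/mL to compound-printed slides; binding of probe to printed compounds measured as 667 nm fluorescence plus signal to noise.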 The following applies: small-molecule microarray, higher = more signal, called active from +8 up or from −8 down.
Test [2] in a line: probe aNOTCH3 binding on compound microarray – biochemical, small-molecule microarray, 635/667 nm fluorescence, primary screen (AID 1120).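 Further: probe is a biotin-tagged antibody raised against NOTCH3 rather than NOTCH3 protein; score merges spot fluorescence near 667 nm with spot signal to noise.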 The following applies: higher = more signal.
Test [3] in a line: probe aNOTCH2 binding on compound microarray – biochemical, small-molecule microarray, 635/667 nm fluorescence, primary screen (AID 1121).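 Further: score merges feature fluorescence read at 667 nm with its signal to noise.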 The conditions noted are these: higher = more signal.
Test [4] addresses Carbonic anhydrase 2 (Homo sapiens) (UniProt P00918). The test is described as follows: compounds binding carbonic anhydrase 2 – biochemical, small-molecule microarray, Alexa647-labelled CAII, profiling panel (AID 1122). The conditions noted are these: CAII-A647 binding fluorescence, higher = more signal.
Test [5] is described as follows: COS7 lysate on small-molecule microarray, probe aHis, 635 nm (AID 1123).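 Further: z-score combines 667nm fluorescence intensity with signal-to-noise per printed compound spot.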 The conditions noted are these: COS7 cell lysate, fluorescence, higher = more signal.
Test [6] can be described thus: probe aLAP1 signal on lysate-treated microarray – cell lysate, small-molecule microarray, COS7 lysate, primary screen (AID 1124).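 Further: lysate comes from COS7 cells expressing LAP1 and is applied at 0.3 µg/mL; score merges spot fluorescence near 667 nm with signal-to-noise over triplicate slides.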 The conditions noted are these: probe aLAP1, fluorescence, higher = more signal.
The test system of the next test is Sam68 (KHDRBS1). In words: compounds binding KHDRBS1 protein – biochemical, small-molecule microarray, 635 nm fluorescence, primary screen (AID 1125).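 Further: score merges 667 nm channel intensity with signal to noise over triplicate slides.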 The conditions noted are these: higher = more signal.
Test [7] has as its system Chordin-like protein 2 (CHRDL2). The test is described as follows: compounds binding chordin-like 2 – biochemical, small-molecule microarray, 635 nm fluorescence, primary screen (AID 1126).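 Further: printed compound slides probed with Chrdl2 protein at 4 µg/mL for 1 h at 4 C; score merges 667 nm emission intensity with signal to noise over three replicate slides.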 The following applies: fluorescence 635 nm, higher = more signal.
Test [8] addresses Concanavalin-A (Canavalia ensiformis) (UniProt P02866). The test is described as follows: compounds binding concanavalin A lectin – biochemical, small-molecule microarray, Alexa647 label, 635 nm, artefact control for SMM control protein annotation, primary screen (AID 1127).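 Further: z combines 667 nm emission intensity with signal-to-noise across three replicate slides.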 The conditions noted are these: ConA-A647 binding fluorescence, higher = more signal.

Sequence of Concanavalin-A (Canavalia ensiformis) (P02866 whole entry, looked up): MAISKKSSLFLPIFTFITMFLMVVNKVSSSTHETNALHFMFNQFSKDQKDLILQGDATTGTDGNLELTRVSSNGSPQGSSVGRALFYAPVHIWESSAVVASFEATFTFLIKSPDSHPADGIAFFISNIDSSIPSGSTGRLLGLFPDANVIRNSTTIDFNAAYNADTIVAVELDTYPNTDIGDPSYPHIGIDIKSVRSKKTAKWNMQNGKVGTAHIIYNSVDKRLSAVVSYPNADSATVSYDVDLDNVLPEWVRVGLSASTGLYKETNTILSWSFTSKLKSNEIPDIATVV
Sequence of Albumin (Bos taurus) (P02769 whole entry, looked up): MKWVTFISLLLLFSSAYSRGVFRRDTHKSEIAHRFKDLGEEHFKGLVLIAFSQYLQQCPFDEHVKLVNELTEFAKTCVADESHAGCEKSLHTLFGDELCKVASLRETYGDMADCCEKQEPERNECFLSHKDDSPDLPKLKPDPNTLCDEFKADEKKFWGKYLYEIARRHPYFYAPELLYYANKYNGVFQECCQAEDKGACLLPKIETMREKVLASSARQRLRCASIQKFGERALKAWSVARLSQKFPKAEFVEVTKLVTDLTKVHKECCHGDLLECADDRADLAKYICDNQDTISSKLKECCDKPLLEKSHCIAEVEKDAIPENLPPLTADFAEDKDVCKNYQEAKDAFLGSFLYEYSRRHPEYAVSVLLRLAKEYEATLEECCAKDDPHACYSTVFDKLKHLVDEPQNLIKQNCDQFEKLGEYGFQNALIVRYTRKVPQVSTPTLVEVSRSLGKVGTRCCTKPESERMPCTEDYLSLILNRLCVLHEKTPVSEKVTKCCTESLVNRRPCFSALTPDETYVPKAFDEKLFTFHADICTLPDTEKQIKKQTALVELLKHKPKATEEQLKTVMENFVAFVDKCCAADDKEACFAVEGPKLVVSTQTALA

Consider `CC(C)C(=C=CC[C@H](O)c1ccc(OCCO)cc1)C[C@H](O)c1ccccn1`, for which the composite z-score with Albumin (Bos taurus) was 0.449; in test [2], -0.0044; in test [3], -0.13; in test [4], 0.513; in test [5], 0.619; in test [6] it was 0.864. Besides, the composite z-score in the test on Sam68 (KHDRBS1) is 1.19; in test [7], -0.237; in test [8], -0.057. In [1], the composite Z-score was 0.168 (inactive).
Turning to `CC(C)C(=C=CC[C@H](O)c1cccc(OCCO)c1)C[C@H](O)c1cc(Cl)cc(Cl)c1O`, the composite z-score with Albumin (Bos taurus) is 0.773; in test [2], 0.0916; in [3], -0.154; in test [4], 0.374; in [5], 1.14; in [6] it was 0.0431. Also, the composite z-score in the test on Sam68 (KHDRBS1) was 0.801; in test [7], -0.331; in test [8], 0.943. In addition, the composite Z-score in test [1] was -0.0673 (inactive).
Consider `C=CCNC(=O)[C@H]1[C@@H]2C(=O)O[C@@H](c3ccccc3)[C@@H](c3ccccc3)N2[C@@H](c2ccc(O)cc2)[C@]12C(=O)N(C(=O)OCCOC)c1ccccc12`, for which the composite z-score with Albumin (Bos taurus) is 0.299; in test [2] it was -0.091; in test [3], 0.0487; in [4] it was 0.385; in test [5], 2.18; in [6], 0.701. Also, the composite z-score was 1.17 with Sam68 (KHDRBS1), 0.0889 in [7] and 0.745 in [8]. For the same molecule, the composite Z-score in test [1] is 0.255 (inactive).
As to `C=CCOC(=O)[C@H]1[C@@H]2C(=O)O[C@@H](c3ccccc3)[C@@H](c3ccccc3)N2[C@@H](c2ccc(OCCOC(=O)[C@@H]3C[C@@H]4C(=O)N[C@@H](CCCCNC(C)=O)C(=O)N4[C@@H]3c3ccc(O)cc3)cc2)[C@]12C(=O)Nc1ccc(I)cc12`, the composite z-score is -0.689 with Albumin (Bos taurus); 0.108 in test [2]; 0.0083 in test [3]; 0.631 in [4]; 1.69 in test [5]; 0.719 in test [6]. Moreover, the composite z-score in the test with Sam68 (KHDRBS1) amounted to 1.29; in test [7], 1.01; in [8] it was 0.764. The composite Z-score in [1] is 1.53 (inactive).
In the case of `COC(=O)[C@@]1(Cc2ccc(OC)cc2)[C@@H]2C(=CC(=O)[C@H]2CC(=O)C(=O)N(C)C)CN1C(=O)c1ccccc1`, the composite z-score with Albumin (Bos taurus) was determined as 0.982; in [2] it was 0.848; in test [3], 0.358; in test [4] it was 0.777; in test [5], 2.47; in test [6] it was 0.536. In addition, the composite z-score in the test with Sam68 (KHDRBS1) was 1.31; in [7] it was -0.501; in test [8], 1.11. In [1], the composite Z-score was -0.0238 (inactive).
As for `O=C1C=C(c2ccccc2)C(=O)c2ccc([C@H]3Oc4ccccc4S(=O)(=O)N4CCC[C@@H]34)cc21`, the composite z-score with Albumin (Bos taurus) is -0.878; in test [2] it was -0.185; in test [3], -0.161; in [4] it was -0.48; in test [5], -0.811; in test [6], -0.534. Moreover, the figures for the composite z-score (in the test with Sam68 (KHDRBS1); in test [7]; in test [8]) were -1.05, 0.594 and -0.388, respectively. For the same molecule, the composite Z-score in test [1] is 0.159 (inactive).
`COc1ccc([Si](C)(C)[C@@H]2[C@@H](CC(=O)N(CCO)Cc3ccccc3)O[C@]3(C(=O)N(Cc4cccc(N5CCOC5=O)c4)c4ccccc43)[C@H]2C)cc1`: the composite z-score in the test with Albumin (Bos taurus) was -0.256; in test [2], -0.269; in test [3], -0.0993; in [4], 0.596; in test [5] it was 1.22; in [6], 0.766. In addition, the results for the composite z-score (in the test on Sam68 (KHDRBS1); in [7]; in test [8]) were 1.3, 0.647 and 1.08, respectively. In [1], the composite Z-score is 1.28 (inactive).
On to `CCOC(=O)C1CCCCN1` (stereo not given), for which the composite z-score with Albumin (Bos taurus) amounted to 0.351; in test [2], 0.77; in test [3], 0.435; in test [4], 0.175; in test [5], 0.437; in test [6], 0.471. Besides, the composite z-score stood at 0.983 in the test with Sam68 (KHDRBS1), 0.47 in [7] and 0.562 in test [8]. In addition, the composite Z-score in test [1] was 0.104 (inactive).
As for `N#Cc1ccc(NN2C(C(O)c3ccc(F)cc3)C=CC3C(=O)N(c4ccccc4)C(=O)C32)cc1` (stereo not given), the composite z-score in the test with Albumin (Bos taurus) was 0.824; in test [2], -0.16; in test [3], -0.138; in test [4], 0.318; in [5], 2.59; in test [6], 0.905. Further, the composite z-score in the test on Sam68 (KHDRBS1) is -0.306; in test [7] it was -1.55; in [8] it was 0.536. The composite Z-score in test [1] was 0.383 (inactive).
Turning to `C=CC[C@]1(C(=O)NCCN2CCOCC2)N=C(c2ccc(OCCCO)cc2)O[C@H]1c1ccccc1CN=[N+]=[N-]`, the composite z-score is -0.91 with Albumin (Bos taurus); -0.273 in test [2]; 0.0855 in test [3]; 0.724 in [4]; 1.41 in [5]; 0.034 in test [6]. In addition, the composite z-score in the test on Sam68 (KHDRBS1) is 0.826; in test [7], 1.38; in test [8], -0.438. The composite Z-score in [1] was 0.363 (inactive).
In the case of `[N-]=[N+]=NCc1ccccc1C[C@@]1(C(=O)NCc2ccccc2)N=C(c2ccc(OCCCO)cc2)O[C@@H]1c1ccccc1N=[N+]=[N-]`, the composite z-score with Albumin (Bos taurus) was 0.428; in test [2], -0.102; in test [3], -0.0527; in [4], 0.301; in test [5], -0.0255; in test [6] it was 0.472. For the same molecule, the composite z-score with Sam68 (KHDRBS1) was 1.06; in test [7], -1.06; in test [8] it was 0.725. Besides, in [1], the composite Z-score was -0.126 (inactive).
For `COc1ccc([Si](C)(C)[C@@H]2[C@@H](CC(=O)N(CCO)Cc3ccccc3)O[C@]3(C(=O)N(c4ccccc4)c4ccccc43)[C@H]2C)cc1`, the composite z-score with Albumin (Bos taurus) is 0.593; in [2], 0.105; in [3] it was -0.162; in test [4], 0.357; in test [5], 1.07; in test [6], 0.0513. For the same molecule, the composite z-score turned out to be 0.981 in the test with Sam68 (KHDRBS1), 1.4 in [7] and 1.1 in test [8]. In addition, in [1], the composite Z-score is 0.657 (inactive).
As to `CCOC(=O)C[C@H]1[C@H](OC(=O)Cc2ccc3c(c2)OCO3)[C@@H](NC(=O)Cc2ccc(OC)cc2)c2cc(OCCCO)ccc2N1C(=O)c1ccc2ccccc2n1`, the composite z-score with Albumin (Bos taurus) is 0.857; in test [2], -0.0768; in test [3], -0.11; in test [4] it was 0.154; in test [5], 1.15; in test [6], 0.199. Also, the composite z-score in the test on Sam68 (KHDRBS1) is 0.489; in [7], 0.276; in test [8], -0.533. In addition, the composite Z-score in test [1] is -0.802 (inactive).
On to `CCCCCCc1nc(-c2cc(C)c(OC)c(C)c2)c(C)c2c1[Si](C(C)C)(C(C)C)OC2`, for which the composite z-score is -0.58 in the test with Albumin (Bos taurus); -0.165 in test [2]; -0.209 in test [3]; -0.146 in test [4]; 0.0188 in test [5]; -0.373 in [6]. The results for the composite z-score (with Sam68 (KHDRBS1); in test [7]; in test [8]) were -0.611, 0.574 and -0.112, respectively. The composite Z-score in test [1] is 0.792 (inactive).
For `COC(=O)C(CC#Cc1ccc2c(c1)[C@]1(C(=O)N2)[C@H](C(=O)N2CCN(c3ncccn3)CC2)[C@H]2C(=O)O[C@H](c3ccccc3)[C@H](c3ccccc3)N2[C@@H]1c1ccc(OCCO)cc1)C(=O)OC`, the composite z-score was 0.535 with Albumin (Bos taurus); 0.207 in [2]; -0.0821 in test [3]; 0.259 in [4]; 1.41 in test [5]; -0.192 in [6]. In addition, the composite z-score was found to be 1.3 in the test on Sam68 (KHDRBS1), 0.621 in test [7] and 1.07 in test [8]. In addition, the composite Z-score in [1] is -0.425 (inactive).
Turning to `CCOc1cc(C(O)C2C=CC3C(=O)N(C)C(=O)C3N2Nc2ccccc2)ccc1O` (stereo not given), the composite z-score with Albumin (Bos taurus) is 1.04; in test [2], 0.194; in test [3], 0.0931; in test [4] it was 0.827; in [5], 1.28; in test [6] it was -0.438. The values for the composite z-score (in the test with Sam68 (KHDRBS1); in [7]; in test [8]) were 1.22, 0.0675 and 0.947, respectively. Moreover, the composite Z-score in [1] was 0.765 (inactive).
Consider `O=C(CS)NCCCCCCNC(=O)[C@H]1C[C@H]2C(=O)N[C@@H](Cc3ccccc3)C(=O)N2[C@H]1c1ccc(O)cc1`, for which the composite z-score was -0.242 with Albumin (Bos taurus); -0.423 in test [2]; -0.0924 in test [3]; 0.557 in [4]; 2.18 in [5]; 0.871 in test [6]. Further, the composite z-score was determined as 1.18 in the test on Sam68 (KHDRBS1), 0.757 in test [7] and 1.1 in test [8]. Further, the composite Z-score in test [1] was 0.578 (inactive).
